# Assay results reported in PubChem BioAssay (NCATS).
# Results filed as inconclusive are left out. A call without a number means that no potency is given here. Activity calls are given as the source filed them. Calls follow the shape of the dose curve; as a rule, active = well fitted inhibition curve with a large enough effect; inconclusive = small, poorly fitted or top-dose-only effect; inactive = no such curve, though single readings can be large or run the other way.
# Biological target: Retinal dehydrogenase 2 (Homo sapiens) (UniProt O94788)
# Assay: qHTS for Inhibitors of the Aldehyde Dehydrogenase Family (ALDH1A2) Confirmation screens (AID 2061314); also: nearly all actives have a fitted effect of over 65% in size; also: potency is read from the fitted curve at half-maximal effect
# Settings: ALDH1A2 enzyme inhibition qHTS confirmation; series mostly up to 45.9 µM
row,SMILES,Potency
1,CCN1C(=O)C=CC1=O,inactive
2,COC1=C(OC)C(=O)c2ccccc2C1=O,2520 nM (active)
3,CN(C)c1cc2c(Nc3ccc4c(cnn4Cc4ccccc4)c3)ncnc2cn1,283 nM (active)

# Biological target: Retinaldehyde dehydrogenase 3 (Homo sapiens) (UniProt P47895)
# Assay: qHTS for Inhibitors of the Aldehyde Dehydrogenase Family (ALDH1A3) Primary screen (AID 2061315)
# Settings: ALDH inhibition qHTS; series mostly up to 56 µM
row,SMILES,Potency
1,NS(=O)(=O)c1ccc(-n2nc(C(F)(F)F)cc2-c2ccc(Cl)cc2)cc1,inactive
2,CCN(CC)CCNC(=O)c1cc(Cl)c(N)cc1OC,inactive
3,CCCCN(CC)c1nc(C)nc2c1c(C)cn2-c1c(C)cc(C)cc1C,inactive
4,COc1cc2ncnc(Nc3cccc(Cl)c3)c2cc1OC,inactive
5,CCNc1nc2c(ncn2[C@H]2C[C@H](O)[C@@H](CO)O2)c(=O)[nH]1,inactive
6,CN(C)c1cc2c(Nc3ccc4c(cnn4Cc4ccccc4)c3)ncnc2cn1,inactive
7,CNCCCC12CCC(c3ccccc31)c1ccccc12,inactive
8,CCOC(=O)CSc1nc2c(sc3ccccc32)c(=O)n1CCCN1CCCC1,inactive
9,Nc1ncnc2n[nH]c(Nc3ccc(F)cc3)c12,inactive
10,COC(=O)C1=C(C)NC(C)=C(C(=O)OC)C1c1cccc(NC(=O)NCCCN2CCC(c3cccc(OC)c3)CC2)c1,inactive
11,CCCNC(=O)NS(=O)(=O)c1ccc(Cl)cc1,inactive
12,O=C(O)CCc1ccc(NCc2cccc(Oc3ccccc3)c2)cc1,inactive
